Bioassay records from PubChem.
This excerpt belongs to a sample that is enriched for hits.
miR-122 inh: miR-122 suppressors via Renilla sensor increase, primary screen, cell-based, Huh7 psiCHECK-miR122, Renilla luciferase, single point | 48 h | activation, % at 12.5 µM | hit rate 0.14% among 340,000;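 active = mean activation of 30% or more, with every replicate also reaching 30%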;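 also: 0% = median of neutral control wells and 100% = median of positive control wells; higher luciferase signal means stronger suppression of miR-122 activity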
Numbers without * were called inactive.

SMILES	miR-122 inh
O=CN1CCN(C(=O)c2ccccc2F)CC1	34*
O=C(N/N=C/c1sc2ccccc2c1O)c1ccccc1	41*
COCC#Cc1ccc2c(c1)O[C@H](CN(C)C(C)=O)[C@H](C)CN([C@@H](C)CO)S2(=O)=O	1
Cc1ccccc1OCC(O)CNC1CCC(NCC(O)COc2ccccc2C)CC1 (stereo not drawn)	31*
C[C@@H]1CN([C@H](C)CO)C(=O)c2cc(-c3cncnc3)cnc2O[C@H]1CN(C)Cc1ccc(Oc2ccccc2)cc1	38*
C[C@H](CO)N1C[C@H](C)[C@H](CN(C)Cc2ccccn2)Oc2ncc(C#Cc3ccc(F)cc3)cc2C1=O	9
C[C@H]1CN([C@@H](C)CO)C(=O)c2cc(-c3ccc(F)cc3)cnc2O[C@H]1CN(C)Cc1ccccn1	-5
O=C(OCc1ccccc1Cl)c1ccccc1C(=O)c1ccccc1	-137
C[C@H](CO)N1C[C@H](C)[C@H](CN(C)C(=O)c2ccccn2)Oc2cc(C#CCC3CCCC3)ccc2S1(=O)=O	0
CCCNC(=O)C[C@H]1CC[C@H]2[C@H](COc3ccc(NC(=O)Cc4cccs4)cc3C(=O)N2C)O1	-167
C[C@@H]1CN([C@H](C)CO)S(=O)(=O)c2ccc(C#Cc3ccc(F)cc3)cc2O[C@@H]1CN(C)S(C)(=O)=O	-22
CCCN1C[C@@H](C)[C@@H](OC)CN(C)C(=O)c2ccc(NC(=O)COC)cc2OC[C@@H]1C	1
COc1ccc(NC(=O)Nc2cccc3c2O[C@H](CN(C)Cc2ccc4c(c2)OCO4)[C@@H](C)CN([C@@H](C)CO)C3=O)cc1	-96
CO[C@@H]1CN(C)C(=O)c2ccc(NC(=O)C3CCC3)cc2OC[C@@H](C)NC[C@H]1C	0
Cc1ccc(S(=O)(=O)NCCN2CCOCC2)c(C)c1C	-92
CO[C@H]1CN(C)C(=O)c2ccc(NC(=O)Nc3ccccc3)cc2OC[C@@H](C)N(C(C)=O)C[C@H]1C	-2
CCCNC(=O)C[C@@H]1CC[C@H]2[C@H](COc3ccc(NC(=O)c4ccc5c(c4)OCO5)cc3C(=O)N2C)O1	-102
CCCC(=O)Nc1ccc2c(c1)OC[C@@H](C)N(C)C[C@H](C)[C@H](OC)CN(C)C2=O	1
C[C@@H]1CN([C@H](C)CO)S(=O)(=O)c2ccc(-c3cncnc3)cc2O[C@@H]1CN(C)C(=O)Cc1ccncc1	5
O=C(c1ccc(F)cc1)N1C[C@H]2[C@@H](c3ccccc31)[C@@H](CO)N2C(=O)c1ccc(F)cc1	-364
CCOc1ccc(NS(=O)(=O)c2ccc(NC(=S)NC(=O)CC(C)C)cc2)cc1	-166
C[C@@H]1CN([C@@H](C)CO)C(=O)c2cccc(NC(=O)Nc3ccccc3)c2O[C@H]1CN(C)Cc1ccc(C(F)(F)F)cc1	-115
COc1ccc(C(=O)N2C[C@H]3[C@@H](c4ccccc42)[C@@H](CO)N3C(=O)c2ccc(F)cc2)cc1	-92
COc1ccccc1NC(=O)N(C)C[C@H]1Oc2ncc(C#CCC(C)C)cc2C(=O)N([C@H](C)CO)C[C@@H]1C	6
C[C@@H]1CN([C@@H](C)CO)C(=O)Cc2cc(NC(=O)Nc3ccc(C(F)(F)F)cc3)ccc2O[C@@H]1CN(C)C(=O)Nc1cccc2ccccc12	-265
SMILES	miR-122 inh
C[C@@H]1CN([C@@H](C)CO)C(=O)c2cccc(NC(=O)c3ccncc3)c2O[C@@H]1CN(C)C	-112
Cc1ccccc1-c1cnc2c(c1)C(=O)N([C@H](C)CO)C[C@@H](C)[C@H](CN(C)C(=O)c1ccccc1)O2	4
C[C@H]1CN([C@@H](C)CO)S(=O)(=O)c2ccc(C#Cc3cccc(F)c3)cc2O[C@H]1CN(C)C(=O)CN1CCOCC1	1
CCCN1C[C@H](C)[C@@H](OC)CN(C)C(=O)c2ccc(NC(=O)COC)cc2OC[C@@H]1C	0
COCC(=O)Nc1ccc2c(c1)OC[C@H](C)N(C(C)=O)C[C@@H](C)[C@H](OC)CN(C)C2=O	-2
CN1C(=O)c2cc(NS(=O)(=O)c3ccc(Cl)cc3)ccc2OC[C@H]2O[C@H](CC(=O)N3CCc4ccccc4C3)CC[C@@H]21	33*
CCCNC(=O)N(C)C[C@H]1Oc2ncc(C#CCC(C)C)cc2C(=O)N([C@@H](C)CO)C[C@@H]1C	1
C[C@@H]1CN([C@H](C)CO)C(=O)c2cc(-c3ccc(F)cc3)cnc2O[C@H]1CN(C)C(=O)c1ccccn1	6
CCC(=O)N(C)C[C@@H]1Oc2ncc(C#C[C@H](C)O)cc2C(=O)N([C@H](C)CO)C[C@@H]1C	0
C[C@@H]1CN([C@@H](C)CO)C(=O)c2cc(-c3ccccc3F)cnc2O[C@H]1CN(C)Cc1ccccc1F	-42
CN(C)CC(=O)N1CCCCN2[C@@H](CO)[C@@H](c3ccc(/C=C/c4ccccc4)cc3)[C@@H]2C1	32*
C[C@@H]1CN([C@@H](C)CO)C(=O)c2cc(-c3cccc(F)c3)cnc2O[C@@H]1CN(C)Cc1cncnc1	-43
C[C@@H]1CN([C@H](C)CO)S(=O)(=O)c2ccc(-c3ccccc3)cc2O[C@H]1CN(C)C(=O)CC1CC1	-1
C[C@@H](O)C#Cc1ccc2c(c1)O[C@H](CN(C)Cc1cncnc1)[C@@H](C)CN([C@@H](C)CO)S2(=O)=O	0
CCN(C[C@H]1[C@H](c2ccccc2)[C@@H](CO)N1C(=O)COC)S(C)(=O)=O	-92
C[C@H]1CN([C@@H](C)CO)C(=O)c2cc(/C=C/c3ccccc3)cnc2O[C@@H]1CN(C)C(=O)Cc1ccccn1	7
C[C@@H]1CN([C@@H](C)CO)S(=O)(=O)c2ccc(C#CCC3CCCC3)cc2O[C@@H]1CN(C)C(=O)CC1CC1	-3
Cc1ccc(-c2cnc3c(c2)C(=O)N([C@@H](C)CO)C[C@@H](C)[C@@H](CN(C)Cc2ccccc2F)O3)cc1	-7
COc1ccc(OC)c(-c2cc(C3CCN(c4cc(Cl)nc(N)n4)CC3)[nH]n2)c1	46*
O=C(N[C@H]1CC[C@H](CCn2cc(C3(O)CCCC3)nn2)O[C@H]1CO)c1ccccc1F	42*
CC(C)CC#Cc1cnc2c(c1)C(=O)N([C@H](C)CO)C[C@H](C)[C@@H](CN(C)C(=O)NC1CCCC1)O2	-7
CO[C@@H]1CN(C)C(=O)c2ccc(NC(=O)Nc3ccc(Cl)cc3)cc2OC[C@@H](C)N(C)C[C@@H]1C	-6
CCC(=O)Nc1ccc2c(c1)OC[C@H](C)N(C(=O)CN1CCOCC1)C[C@@H](C)[C@H](OC)CN(C)C2=O	0
COc1cccc(-c2cnc3c(c2)C(=O)N([C@H](C)CO)C[C@H](C)[C@H](CN(C)Cc2cccnc2)O3)c1	-4
FC(F)(F)c1cc(CCN2CCNC[C@@H]2CC2CCCCC2)cc(C(F)(F)F)c1	38*
SMILES	miR-122 inh
C[C@@H]1CN([C@H](C)CO)C(=O)c2cc(C#CCc3ccccc3)cnc2O[C@H]1CN(C)Cc1cccc(C(=O)O)c1	2
CCC(=O)N(C)C[C@H]1Oc2ncc(C#Cc3ccccc3OC)cc2C(=O)N([C@H](C)CO)C[C@H]1C	1
COc1ccc(C(=O)C2CCCN(Cc3cccn3-c3ccccn3)C2)c(OC)c1 (stereo not drawn)	60*
COc1cc(/C=N/Nc2nc(Nc3ccc(C)cc3)nc(-n3nc(C)cc3C)n2)cc(OC)c1OC	47*
Cc1ccccc1NC(=O)Nc1ccc2c(c1)C(=O)N(C)[C@@H]1CC[C@H](CC(=O)NCC3CC3)O[C@@H]1CO2	47*
COc1cccc(C#Cc2cnc3c(c2)C(=O)N([C@@H](C)CO)C[C@@H](C)[C@H](CN(C)C(=O)C2CCCCC2)O3)c1	5
